Sampled rows, rich in hits. Any-hit rate of the full collection: about 1.2%.
RGS12 GoLoco inh: qHTS Assay for Inhibitors of RGS12 GoLoco Motif Activity (Red Fluorophore); Gai1:RGS12 GoLoco peptide FP, rhodamine, 10 min; Potency, µM (top dose mostly 61.6 µM), for inactives: at the top dose activity, negative = inhibition, usual class: inhibitors; 230,000 compounds, 0.44% hits; active = well fitted inhibition curve with a large enough effect, not every such curve was filed as active; inactive = no such curve, though single readings can be large or run the other way; also: nearly all actives have a fitted effect of over 30% in size
KAT2A inh: qHTS Assay for Inhibitors of GCN5L2. Histone acetyltransferase KAT2A (Homo sapiens), Q92830. GCN5L2 HAT assay, ThioGlo1 CoA-SH fluorescence. Potency, µM (top dose mostly 58.9 µM), inactives show at the top dose activity change, negative = inhibition, most hits filed as inhibitors. 390,000 compounds, 0.21% hits. AID 504327, 2011
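Fluorescence readout, Ex340nm/Em540nm: ThioGlo1 (50uM final) reacts with free CoA thiol released as 20nM GCN5L2 acetylates H3(1-25) peptide (75uM) using acetyl-CoA (70uM). Compound and enzyme sat 15 min beforehand; 20 min room-temperature reaction.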
TRb SRC2 PPI: qHTS for Inhibitors of the Interaction of Thyroid Hormone Receptor and Steroid Receptor Coregulator 2. TRbeta-SRC2 peptide binding, fluorescence polarization; receptor liganded with 1 µM T3. 280,000 compounds, 0.065% hits. Potency, µM (highest dose often 106 µM), for the others: at the top dose activity change, negative = inhibition, most hits filed as inhibitors. Thyroid hormone receptor beta (Homo sapiens), P10828;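 also: plate controls were bound peptide for no effect and peptide without receptor for full effect; nearly all actives have a fitted effect of over 50% in size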
Target sequence (P10828 whole entry, looked up): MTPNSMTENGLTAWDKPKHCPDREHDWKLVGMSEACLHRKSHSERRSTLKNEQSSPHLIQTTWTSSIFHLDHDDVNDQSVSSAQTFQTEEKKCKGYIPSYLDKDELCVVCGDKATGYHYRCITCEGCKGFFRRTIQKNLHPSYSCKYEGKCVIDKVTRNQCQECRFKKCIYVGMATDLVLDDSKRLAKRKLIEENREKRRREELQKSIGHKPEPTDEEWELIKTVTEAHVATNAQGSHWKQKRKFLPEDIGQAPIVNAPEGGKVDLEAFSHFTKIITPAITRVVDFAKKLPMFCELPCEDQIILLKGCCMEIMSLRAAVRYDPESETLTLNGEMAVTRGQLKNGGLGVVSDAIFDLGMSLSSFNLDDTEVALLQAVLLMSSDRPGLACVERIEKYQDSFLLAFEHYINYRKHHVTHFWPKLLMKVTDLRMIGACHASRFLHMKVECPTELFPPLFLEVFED
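Human TRb LBD (0.6 uM) plus Texas Red-labeled SRC2 peptide (20 nM), 1uM T3, 5% DMSO, 5 hr at ambient temperature. Decreased polarization (555/632 nm) flags inhibition; data normalized to free and bound peptide controls.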
TexasRed fluor: Total Fluorescence Counterscreen for Inhibitors of the Interaction of Thyroid Hormone Receptor and Steroid Receptor Coregulator 2. AID 1479, 2009. Potency, µM (series often up to 106 µM), for inactives: at the highest dose fluorescence change, negative = quenching. TRb/SRC2 Texas Red total fluorescence interference. 280,000 compounds, 0.29% hits; active = well fitted curve in either direction with a large enough effect; inconclusive = small, poorly fitted or top-dose-only effect
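Flags fluorescent or light-absorbing compounds by total fluorescence, S + 2P, at 555 nm excitation and 632 nm emission. Mixture: 20 nM Texas Red SRC2 peptide, 0.6 uM human TRb LBD, 1 uM T3, 5% DMSO; compound exposure 5 h at ambient temperature.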
VDR inhibitor: Inhibitors of the vitamin D receptor (VDR): qHTS. VDR-SRC2-3 peptide fluorescence polarization, 2 h. Potency, µM, for the others: max response, negative = inhibition, actives largely listed as inhibitors. 400,000 compounds, 0.93% hits. AID 504847, 2011
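Reagent solutions, kept cold and dark, are dispensed first; compounds are then pinned in at 23 nl, plates briefly spun, and incubated 2 h at ambient temperature. Inhibition of VDR–SRC2-3 peptide binding is read by fluorescence polarization.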
An asterisk follows results filed as active; i = inactive; ? = inconclusive; nt = no result shown; ! = not confirmed by another sample; [ ] = another dose, or the depositor's remark. Unless noted, calls follow the shape of the dose curve; as a rule, active = well fitted curve in the direction sought with a large enough effect; inconclusive = small, poorly fitted or top-dose-only effect, or another doubt; inactive = no such curve, though single readings can be large; an effect the other way counts as inactive or inconclusive. Unless noted, % is scaled to controls: 0 for no effect and ±100 for the full control effect; potency is read from the fitted curve at half-maximal effect.

SMILES	RGS12 GoLoco inh	KAT2A inh	TRb SRC2 PPI	TexasRed fluor	VDR inhibitor
CNCC(=O)NC(CCCN=C(N)N)C(=O)NC(C(=O)NC(Cc1ccc(O)cc1)C(=O)NC(C(=O)NC(Cc1cnc[nH]1)C(=O)N1CCCC1C(=O)NC(C)C(=O)O)C(C)C)C(C)C (configuration not stated)	nt	1%	nt	nt	-5%
COc1ccc(Nc2nc3c(S(=O)(=O)c4ccccc4)nnn3c3ccc(Cl)cc23)cc1OC	nt	-1%	-5%	5%	-9%
O=C(NC1CC1)c1ccc(NC(=O)C2CCCC2)cc1	nt	nt	nt	nt	-13%
C=CCOc1ccc(C=CC(=O)c2c(O)c(OC)c(OC)c(OC)c2OC)cc1	nt	nt	nt	nt	45µM*
O=C(CCS(=O)(=O)c1ccc(Br)s1)Nc1c(F)cccc1F	nt	1%	?	398µM*[quencher]	-7%
Cc1ccc(-n2nc3c(c2NC(=O)c2cccs2)CS(=O)(=O)C3)cc1	nt	-4%	nt	nt	1%
O=C1C(Cl)=C(NCCc2ccccc2)C(=O)c2ccccc21	nt	nt	nt	nt	18µM*
COCCN=C1Sc2nc3ccc(C)cc3cc2CN1Cc1cccs1	13%	-6%	5%	-1%	-15%
O=[N+]([O-])c1cnc(Sc2ccncn2)s1	-6%	-11%	1%	-1%	22µM*
COc1ccc(OC)c(C2=Nn3c(nnc3-c3ccccc3C)SC2)c1	nt	nt	1%	-4%	nt
CCCCC#Cc1nc(NC)c2ncn([C@@H]3O[C@H](CO)[C@@H](O)[C@H]3O)c2n1	nt	?	nt	nt	-3%
COc1ccc(Nc2c3c(nc4ccc(NC(=O)/C=C/c5cccc(OC)c5OC)cc24)CCCC3)cc1OC	nt	-11%	-2%	-5%	69%
Cc1cccc(Cn2cc(/C=C/[N+](=O)[O-])c3ccccc32)c1	13%	-13%	5%	-4%	?
COc1cc(OC)c(-c2c3cc(O)c(=O)cc-3oc3cc(O)c(O)cc23)cc1OC	i	4%	?	40µM*[fluorescent]	-15%
COc1ccc(-c2cc(C(F)(F)F)n3nc(C(=O)Nc4cc(C)on4)cc3n2)cc1OC	-9%	-3%	-1%	3%	13%
Cc1nc(COC(=O)c2cc(O)c3ccccc3c2O)cs1	25µM*	-20%	1%	-8%	?
Oc1c(I)cc(I)c2cccnc12	9%	-1%	-9%	-2%	35µM*!
CC(=O)OCC1OC(C#Cc2ccc(F)cc2F)C=CC1OC(C)=O (configuration not stated)	nt	nt	5%[11.2 µM]	-2%[11.2 µM]	nt
CCCCc1cc(=O)oc2cc(C)c3c(C(C)(C)C)coc3c12	nt	-6%	-5%	100µM*[quencher]	6%
CC(=O)C(Sc1nc(N(C)C)nc(N(C)C)n1)C(=O)Nc1ccccc1 (configuration not stated)	6%	5%	-7%	-5%	-2%
O=C1C2=CC[C@@H]3C(=O)N(c4ccc(F)cc4F)C(=O)[C@H]3[C@H]2[C@H](O)[C@H]2O[C@H]12	nt	nt	2%[11.2 µM]	-3%[11.2 µM]	nt
O=C(Cn1cnc2c(nc3n2CCCCC3)c1=O)Nc1ccc(F)c(Cl)c1	nt	-21%	-7%	18µM*[quencher]	-11%
CCOC(=O)C1CCN(S(=O)(=O)c2ccc(CC)cc2)CC1	-14%	0%	-3%[53 µM]	1%[53 µM]	40µM*
CNc1cc(-c2ccccc2C)ncn1	6%	?	nt	nt	50µM*
COc1ccc(/C=C/c2nc3ccccc3n2C)cc1	10%	-14%	2%	-6%	5%
SMILES	RGS12 GoLoco inh	KAT2A inh	TRb SRC2 PPI	TexasRed fluor	VDR inhibitor
C[C@@H]1O[C@H](O[C@@H]2C(O)[C@H](O)[C@@H](CO)O[C@H]2Oc2cc(O)c3c(=O)cc(-c4ccc(O)cc4)oc3c2)[C@H](O)[C@H](O)[C@H]1O (some centres not stated)	nt	0%	9%	-20%	-1%
Cc1ccc(F)c(C2C3C=CCC(C)C3C(=O)N2Cc2ccccc2)c1 (configuration not stated)	nt	nt	-11%	0%	?
COC(=O)c1ccccc1S(=O)(=O)N1CCc2nc(-c3ccc(OC)cc3C)c3c(c2C1)CO[C@@H](c1ccccc1)C3	-1%[14.2 µM]	nt	-1%[11.2 µM]	-3%[11.2 µM]	nt
O=C(N/N=C/c1ccc(N2CCOCC2)o1)c1cccc(F)c1	-20%	-11%	-12%	6%	40µM*
O=C1CC2(CCCCC2)CC(=O)N1CCc1ccccc1	nt	nt	nt	nt	-9%
COc1ccc(-n2c(SC)nc(O)c(Cc3ccccc3)c2=O)cc1	3%	-14%	-3%	-2%	-13%
COc1cc(CNc2ccc(O)cc2)cc(Br)c1OCc1ccccc1F	-27%	?	2%	-3%	35µM*
CC(=O)[C@@H](C)CCO[C@@]1(C)OCC[C@@H]1C	0%[14.2 µM]	nt	nt	nt	nt
O=C(Cc1ccccc1)NCC(=O)OCC(=O)c1ccc2ccccc2c1	nt	nt	nt	nt	-17%
CC1=CC(=O)C2=C(C)CC[C@H]3[C@H](C)C(=O)O[C@@H]3C12 (some centres not stated)	nt	19%	10%	-2%	4%
CO[C@H]1C[C@@H]2CC[C@@H](C)[C@@](O)(O2)C(=O)C(=O)N2CCCC[C@H]2C(=O)OC([C@H](C)C[C@@H]2CC[C@@H](O)[C@H](OC)C2)CC(=O)[C@H](C)/C=C(\C)[C@@H](O)[C@@H](OC)C(=O)[C@H](C)C[C@H](C)/C=C/C=C/C=C/1C (some centres not stated)	-4%	-22%	3%	-1%	45µM*!
CO[C@H](C(=O)[C@@H](O)[C@@H](C)O)C1Cc2cc3cc(O[C@H]4C[C@@H](O[C@H]5C[C@@H](O)[C@H](O)[C@@H](C)O5)[C@@H](O)[C@@H](C)O4)c(C)c(O)c3c(O)c2C(=O)[C@H]1O[C@H]1C[C@@H](O[C@H]2C[C@@H](O[C@H]3C[C@](C)(O)[C@H](O)[C@@H](C)O3)[C@H](O)[C@@H](C)O2)[C@H](O)[C@@H](C)O1 (some centres not stated)	nt	8%	nt	nt	?
O=c1oc2c(CN3CCN(CCO)CC3)c(O)ccc2cc1-c1ccccc1	nt	32µM*	-10%	-1%	0%
CCOc1ccc(C(=O)CC(NCc2cccs2)C(=O)O)cc1 (configuration not stated)	1%	-4%	-9%	0%	25µM*
CCn1c(=O)c(=O)[nH]c2cc(C(=O)NC3CCCc4ccccc43)ccc21 (configuration not stated)	205%	-25%	11%	40µM*[fluorescent]	-2%
N#CC1=C(S)N(c2ccccc2)C(c2ccc(-c3cc(Cl)ccc3Cl)o2)NC1=O (configuration not stated)	18%	?	6%	6%	79µM*
Cc1[nH]c(=O)cc2ccccc12	8.9µM*	16%	9%	0%	-4%
COc1ccc(CNC(=O)c2nn(C)c3c2CS(=O)(=O)c2ccccc2-3)cc1	nt	2%	0%	-19%	79µM*!
COc1ccccc1-c1nn2c(C3COc4ccccc4O3)nnc2s1 (configuration not stated)	-2%	2%	-1%	-2%	71µM*
Cc1ccc(S(=O)(=O)/C=C/C#N)cc1	-19%	22µM*!	-1%	-1%	11µM*
COC(=O)c1ccc(NC(=O)CN(Cc2ccccc2)S(=O)(=O)c2ccc(C)cc2)cc1	nt	2%	1%	-2%	-16%
Cc1ccc(N2C(=O)C3CC(c4ccccc4)=C4C5C=CC(C6C(=O)N(c7ccc(C)cc7C)C(=O)C56)C4C3C2=O)c(C)c1 (configuration not stated)	32µM*	-1%	-3%	1%	-3%
CCOC(=O)NNc1ccc2nonc2c1[N+](=O)[O-]	-33%	-23%	-26%	-18%	35µM*
